Test results from the supplement of paper PMC10849652.
About 7,900 targets were measured; listed, in parts, are those with a hit and a random draw of the rest. About 0.6% of all pairs of compound and target were hits. Unmarked numbers belong to inactive results.

Compound: c1cn2cc(-c3ccc4cn[nH]c4c3)nc(Nc3ccc(N4CCOCC4)cc3)c2n1 [entospletinib]
Assay: log2 fold change, soluble protein after heating vs DMSO (PISA); higher = thermal stabilisation; K562 cells, 10 uM, 30 min; active = over 0.2 and 3.5 SD of the protein, either way, in both replicates (recomputed)
Procedure, shortened: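 Quantification of soluble protein used TMTpro 16plex LC-MS/MS, with channel sums equalised. Samples were the supernatant after 21,000xg for 90 min of pooled aliquots from K562 cells (2×10^6 cells/mL) treated with 10 μM compound for 30 min, heated for 3 min over 48°C-58°C, and extracted in PBS with 0.5% NP-40 at 4°C. Values, from duplicates, describe thermal stability against control samples on a log2 fold-change scale.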

Chain of UniProt Q9H4A4 (Q9H4A4 whole entry, looked up): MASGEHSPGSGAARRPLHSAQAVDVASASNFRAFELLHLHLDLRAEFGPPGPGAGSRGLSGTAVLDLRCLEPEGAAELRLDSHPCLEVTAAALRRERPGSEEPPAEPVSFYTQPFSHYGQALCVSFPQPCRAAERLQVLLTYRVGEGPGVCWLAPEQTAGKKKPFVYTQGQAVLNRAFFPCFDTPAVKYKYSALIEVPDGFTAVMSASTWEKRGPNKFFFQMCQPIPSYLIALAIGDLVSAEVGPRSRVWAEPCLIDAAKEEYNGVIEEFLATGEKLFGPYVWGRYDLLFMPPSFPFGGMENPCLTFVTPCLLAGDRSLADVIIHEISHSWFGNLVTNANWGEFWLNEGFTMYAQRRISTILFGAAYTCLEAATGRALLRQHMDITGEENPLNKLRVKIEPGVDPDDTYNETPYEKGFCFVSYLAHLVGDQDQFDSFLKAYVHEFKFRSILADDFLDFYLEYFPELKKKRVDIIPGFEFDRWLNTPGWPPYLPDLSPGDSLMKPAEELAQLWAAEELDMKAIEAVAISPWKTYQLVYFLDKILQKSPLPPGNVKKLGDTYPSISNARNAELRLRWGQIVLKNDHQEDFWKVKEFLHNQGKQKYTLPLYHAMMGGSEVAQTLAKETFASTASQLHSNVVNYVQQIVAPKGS
Chain of UniProt P35244 (P35244 whole entry, looked up): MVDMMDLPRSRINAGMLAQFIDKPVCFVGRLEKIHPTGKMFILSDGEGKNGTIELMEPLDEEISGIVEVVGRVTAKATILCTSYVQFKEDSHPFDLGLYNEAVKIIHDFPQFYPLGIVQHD
Chain of UniProt O43665 (O43665 whole entry, looked up): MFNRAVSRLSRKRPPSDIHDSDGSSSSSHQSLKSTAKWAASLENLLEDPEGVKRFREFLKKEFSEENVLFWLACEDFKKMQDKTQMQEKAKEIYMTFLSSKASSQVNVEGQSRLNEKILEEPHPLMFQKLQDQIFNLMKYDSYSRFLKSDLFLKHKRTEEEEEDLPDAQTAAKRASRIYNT
Chain of UniProt P62070 (P62070 whole entry, looked up): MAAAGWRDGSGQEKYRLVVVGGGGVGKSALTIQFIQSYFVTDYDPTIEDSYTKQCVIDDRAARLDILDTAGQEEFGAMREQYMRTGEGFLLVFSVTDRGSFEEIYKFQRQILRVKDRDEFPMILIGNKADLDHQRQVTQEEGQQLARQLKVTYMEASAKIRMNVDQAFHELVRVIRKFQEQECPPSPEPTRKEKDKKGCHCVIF
Chain of UniProt P61586 (P61586 whole entry, looked up): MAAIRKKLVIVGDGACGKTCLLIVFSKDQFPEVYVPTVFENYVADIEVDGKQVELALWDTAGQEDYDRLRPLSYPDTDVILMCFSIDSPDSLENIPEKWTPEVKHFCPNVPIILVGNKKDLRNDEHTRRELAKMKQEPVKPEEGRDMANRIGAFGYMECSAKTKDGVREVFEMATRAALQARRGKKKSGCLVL
Chain of UniProt Q9BVS4 (Q9BVS4 whole entry, looked up): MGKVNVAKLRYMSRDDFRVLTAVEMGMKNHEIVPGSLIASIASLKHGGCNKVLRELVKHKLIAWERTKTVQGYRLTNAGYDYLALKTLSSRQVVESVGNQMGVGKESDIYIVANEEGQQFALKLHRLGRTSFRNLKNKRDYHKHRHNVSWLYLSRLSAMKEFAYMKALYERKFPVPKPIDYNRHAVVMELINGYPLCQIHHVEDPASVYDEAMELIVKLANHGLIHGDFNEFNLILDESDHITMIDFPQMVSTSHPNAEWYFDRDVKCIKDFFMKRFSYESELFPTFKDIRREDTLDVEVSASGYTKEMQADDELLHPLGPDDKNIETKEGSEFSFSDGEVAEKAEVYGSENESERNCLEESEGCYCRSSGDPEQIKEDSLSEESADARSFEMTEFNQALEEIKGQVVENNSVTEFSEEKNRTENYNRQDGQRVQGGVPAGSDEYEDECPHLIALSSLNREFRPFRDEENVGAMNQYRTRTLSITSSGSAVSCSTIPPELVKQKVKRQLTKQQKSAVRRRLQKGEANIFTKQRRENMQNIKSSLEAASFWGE
Chain of UniProt Q15418 (Q15418 whole entry, looked up): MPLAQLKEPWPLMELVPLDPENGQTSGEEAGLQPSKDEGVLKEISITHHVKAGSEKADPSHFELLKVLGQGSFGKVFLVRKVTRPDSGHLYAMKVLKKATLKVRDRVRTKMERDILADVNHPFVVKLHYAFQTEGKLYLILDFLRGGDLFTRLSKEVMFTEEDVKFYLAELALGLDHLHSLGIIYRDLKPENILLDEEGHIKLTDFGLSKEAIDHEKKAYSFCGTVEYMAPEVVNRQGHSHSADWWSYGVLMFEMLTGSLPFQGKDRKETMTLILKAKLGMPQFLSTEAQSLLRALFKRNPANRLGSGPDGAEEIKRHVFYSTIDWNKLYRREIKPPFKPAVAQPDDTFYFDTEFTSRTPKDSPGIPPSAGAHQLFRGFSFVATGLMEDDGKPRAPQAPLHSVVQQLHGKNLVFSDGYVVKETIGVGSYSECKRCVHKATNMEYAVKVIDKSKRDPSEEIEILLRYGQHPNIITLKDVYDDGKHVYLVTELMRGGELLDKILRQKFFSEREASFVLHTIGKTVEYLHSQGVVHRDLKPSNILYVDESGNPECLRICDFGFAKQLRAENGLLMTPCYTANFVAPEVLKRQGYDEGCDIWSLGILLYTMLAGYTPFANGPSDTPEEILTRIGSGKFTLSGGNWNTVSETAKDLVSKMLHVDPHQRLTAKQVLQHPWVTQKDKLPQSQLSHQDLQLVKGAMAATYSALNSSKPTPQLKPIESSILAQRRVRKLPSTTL
Chain of UniProt Q86X27 (Q86X27 whole entry, looked up): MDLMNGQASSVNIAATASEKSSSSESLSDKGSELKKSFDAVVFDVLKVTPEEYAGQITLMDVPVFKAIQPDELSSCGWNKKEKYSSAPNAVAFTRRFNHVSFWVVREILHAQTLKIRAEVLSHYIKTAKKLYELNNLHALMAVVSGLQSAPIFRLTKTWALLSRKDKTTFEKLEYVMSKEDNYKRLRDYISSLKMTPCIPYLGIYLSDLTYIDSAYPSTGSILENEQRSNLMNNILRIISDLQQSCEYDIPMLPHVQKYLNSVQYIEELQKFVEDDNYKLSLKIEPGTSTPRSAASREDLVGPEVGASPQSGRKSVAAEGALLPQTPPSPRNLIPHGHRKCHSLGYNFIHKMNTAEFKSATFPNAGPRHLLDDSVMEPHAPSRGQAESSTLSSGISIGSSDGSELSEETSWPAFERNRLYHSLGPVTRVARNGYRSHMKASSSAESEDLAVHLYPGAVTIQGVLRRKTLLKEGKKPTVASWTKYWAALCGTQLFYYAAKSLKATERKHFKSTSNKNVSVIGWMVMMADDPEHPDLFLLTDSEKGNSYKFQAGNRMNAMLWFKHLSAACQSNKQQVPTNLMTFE
Chain of UniProt Q15287 (Q15287 whole entry, looked up): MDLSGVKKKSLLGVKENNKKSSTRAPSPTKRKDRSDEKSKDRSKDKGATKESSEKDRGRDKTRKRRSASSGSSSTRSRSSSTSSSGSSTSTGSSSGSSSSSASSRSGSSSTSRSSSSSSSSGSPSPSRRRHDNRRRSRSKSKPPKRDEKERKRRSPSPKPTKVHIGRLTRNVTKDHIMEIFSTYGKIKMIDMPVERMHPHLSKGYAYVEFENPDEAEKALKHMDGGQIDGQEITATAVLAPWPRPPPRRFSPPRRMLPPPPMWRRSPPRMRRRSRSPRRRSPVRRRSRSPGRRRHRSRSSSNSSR
Chain of UniProt Q9NTJ5 (Q9NTJ5 whole entry, looked up): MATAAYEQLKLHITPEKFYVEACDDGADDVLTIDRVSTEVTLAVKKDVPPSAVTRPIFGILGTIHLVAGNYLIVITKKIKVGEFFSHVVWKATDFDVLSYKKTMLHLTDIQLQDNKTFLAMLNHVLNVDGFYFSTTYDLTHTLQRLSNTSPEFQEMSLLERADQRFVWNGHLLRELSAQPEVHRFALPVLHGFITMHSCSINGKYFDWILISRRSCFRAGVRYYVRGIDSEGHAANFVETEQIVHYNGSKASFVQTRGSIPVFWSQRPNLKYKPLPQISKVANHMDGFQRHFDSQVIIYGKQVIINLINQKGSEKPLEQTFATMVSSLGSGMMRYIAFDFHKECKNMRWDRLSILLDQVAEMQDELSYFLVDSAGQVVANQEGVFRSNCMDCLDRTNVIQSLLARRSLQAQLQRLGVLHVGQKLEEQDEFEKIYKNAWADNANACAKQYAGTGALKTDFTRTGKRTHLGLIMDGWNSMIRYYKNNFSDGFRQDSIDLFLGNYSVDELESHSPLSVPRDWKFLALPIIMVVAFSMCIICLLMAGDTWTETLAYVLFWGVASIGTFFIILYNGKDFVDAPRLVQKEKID
Chain of UniProt Q15349 (Q15349 whole entry, looked up): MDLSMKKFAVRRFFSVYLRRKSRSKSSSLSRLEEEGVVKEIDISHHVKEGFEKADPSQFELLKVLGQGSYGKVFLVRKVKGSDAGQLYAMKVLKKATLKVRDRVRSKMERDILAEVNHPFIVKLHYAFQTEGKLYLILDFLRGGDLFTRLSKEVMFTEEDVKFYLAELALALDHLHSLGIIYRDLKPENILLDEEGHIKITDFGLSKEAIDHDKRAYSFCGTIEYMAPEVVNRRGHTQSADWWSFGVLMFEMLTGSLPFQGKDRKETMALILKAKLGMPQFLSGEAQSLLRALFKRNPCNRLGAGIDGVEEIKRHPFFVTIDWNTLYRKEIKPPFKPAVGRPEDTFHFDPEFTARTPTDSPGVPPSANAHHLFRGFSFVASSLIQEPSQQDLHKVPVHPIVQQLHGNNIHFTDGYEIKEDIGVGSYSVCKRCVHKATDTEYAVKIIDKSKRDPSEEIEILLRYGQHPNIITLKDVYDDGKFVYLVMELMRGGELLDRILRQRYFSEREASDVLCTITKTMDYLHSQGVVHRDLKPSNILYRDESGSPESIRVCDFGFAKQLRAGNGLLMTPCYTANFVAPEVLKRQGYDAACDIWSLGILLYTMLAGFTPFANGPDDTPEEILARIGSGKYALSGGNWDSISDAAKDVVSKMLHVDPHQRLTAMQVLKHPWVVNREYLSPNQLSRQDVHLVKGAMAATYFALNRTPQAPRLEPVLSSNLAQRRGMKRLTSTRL
Chain of UniProt Q9BWJ5 (Q9BWJ5 whole entry, looked up): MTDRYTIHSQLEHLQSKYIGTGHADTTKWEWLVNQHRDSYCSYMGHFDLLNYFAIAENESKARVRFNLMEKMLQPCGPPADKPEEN

| Target | log2 fold change |
| --- | --- |
| SLC12A5 (UniProt Q9H2X9) | -0.081 |
| RHOA (UniProt P61586) | 0.054 |
| RRAS2 isoform 4 (UniProt P62070) | -0.012 |
| RALGPS2 (UniProt Q86X27) | -0.153 |
| SCG3 (UniProt Q8WXD2) | 0.091 |
| RB1CC1 (UniProt Q8TDY2) | -0.041 |
| RAPGEF4 (UniProt Q8WZA2) | -0.14 |
| RAB3GAP2 (UniProt Q9H2M9) | 0.091 |
| SF3B5 (UniProt Q9BWJ5) | 0.021 |
| RBM12 (UniProt Q9NTZ6) | -0.055 |
| SLC18B1 (UniProt Q6NT16) | 0.027 |
| RALA (UniProt P11233) | -0.026 |
| RIOK2 (UniProt Q9BVS4) | 0.105 |
| RPS6KA1 isoform 2 (UniProt Q15418) | 0.026 |
| RPS6KA2 isoform 2 (UniProt Q15349) | 0.013 |
| RGS10 (UniProt O43665) | -0.006 |
| RNPEP (UniProt Q9H4A4) | 0.004 |
| RPA1 (UniProt P27694) | -0.024 |
| RPS9 (UniProt P46781) | 0.042 |
| RPS15 (UniProt P62841) | 0.186 |
| RPA3 (UniProt P35244) | -0.02 |
| RNPS1 (UniProt Q15287) | 0.064 |
| SACM1L (UniProt Q9NTJ5) | 0.004 |
